PubChem BioAssay (NCI)
This is part of a sample that, as a whole, favours compounds with a hit. Of some 83,000 tested, about 20% had one in any assay.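 Results are percent growth after 48 hours of single-concentration exposure. 100 means growth as in untreated cells, lower positive values show inhibition; negative values down to -100 show cell death.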 Values without a mark were called inactive. The source made the active and inactive calls. How the source made its calls: active means growth percent below 10; inactive means the rest.

Tests used:
Test in all cases: NCI-60 one-dose screen, 48 h (100 = growth as untreated, 0 = no growth, -100 = all killed)
Conditions in all cases: 10 µM unless noted
SR leukemia = tested on: SR leukemia
RPMI-8226 leukemia = tested on: RPMI-8226 leukemia
OVCAR-8 ovarian = tested on: OVCAR-8 ovarian
OVCAR-5 ovarian = tested on: OVCAR-5 ovarian
OVCAR-4 ovarian = tested on: OVCAR-4 ovarian
SK-OV-3 ovarian = tested on: SK-OV-3 ovarian
IGROV1 ovarian = tested on: IGROV1 ovarian
OVCAR-3 ovarian = tested on: OVCAR-3 ovarian
HS 578T breast = tested on: HS 578T breast
NCI/ADR-RES ovarian = tested on: NCI/ADR-RES ovarian
T-47D breast = tested on: T-47D breast
BT-549 breast = tested on: BT-549 breast
MDA-MB-435 melanoma = tested on: MDA-MB-435 melanoma
SW-620 colon = tested on: SW-620 colon
MCF7 breast = tested on: MCF7 breast
HCT-116 colon = tested on: HCT-116 colon
HCC-2998 colon = tested on: HCC-2998 colon
KM12 colon = tested on: KM12 colon

SMILES | growth (SR leukemia) | growth (RPMI-8226 leukemia) | growth (OVCAR-8 ovarian) | growth (OVCAR-5 ovarian) | growth (OVCAR-4 ovarian) | growth (SK-OV-3 ovarian) | growth (IGROV1 ovarian) | growth (OVCAR-3 ovarian) | growth (HS 578T breast) | growth (NCI/ADR-RES ovarian) | growth (T-47D breast) | growth (BT-549 breast) | growth (MDA-MB-435 melanoma) | growth (SW-620 colon) | growth (MCF7 breast) | growth (HCT-116 colon) | growth (HCC-2998 colon) | growth (KM12 colon)
CCCCCCCCn1ccc2cc(NC(=O)Cn3cc(CN4CCCCCC4)nn3)ccc21 | -13.1% (active) | -9.08% (active) | 30% | 35.6% | 51% | 97.6% | 52.2% | 10.1% | 65.7% | 55.1% | -47.4% (active) | 96.8% | -85.3% (active) | -78.3% (active) | -23.2% (active) | -77.3% (active) | -80.9% (active) | -27.8% (active)
Cn1cc(-c2nonc2-c2c[nH]c3ccccc23)c2ccccc21 | 11.6% | 8.96% (active) | 16% | 25.9% | 30.5% | 18.9% | 24.4% | -17.7% (active) | 6.76% (active) | 5.05% (active) | 25.9% | 18.7% | -45.3% (active) | 22.4% | 14.3% | 5.44% (active) | 11.1% | 7.64% (active)
CC1(C)OC(=O)C(=Cc2cccc(Br)c2)C(=O)O1 | 99.7% | 97.4% | 98.4% | 117% | 114% | 109% | 102% | 107% | 90.8% | 107% | 92.7% | 108% | 108% | 102% | 102% | 102% | 113% | 111%
CC/C=C1/C(=O)C=C[C@@H]1C/C=C\CCCC(=O)OC | 4.16% (active) | -5.45% (active) | 25.7% | 112% | 96.9% | 117% | 105% | 51.4% | 43% | 57.7% | 62.4% | 16.6% | 4.2% (active) | 14.9% | 15.6% | -59.6% (active) | 114% | 17.1%
CCN(CC)CCOc1ccc(Nc2ncc3cc(-c4ccc(O)cc4)c(=O)n(C)c3n2)cc1 | -20.5% (active) | 70.6% | 55.7% | 57.9% | 110% | 53% | 23.2% | 71.1% | 33.5% | 84% | 67.4% | 30.1% | 61.1% | -33.7% (active) | 51.5% | 32% | 86.8% | 37.2%
O=C(Cn1nnc2ccccc21)Nc1ccc(-c2nc3ccccc3s2)cc1 | 40.2% | 85.3% | 98.5% | 104% | 72.2% | 104% | 97.5% | 90.4% | 112% | 96.2% | 66.9% | 86.5% | 95.9% | 94.5% | 28.9% | 97.4% | 93.7% | 91.4%
CCOC(=O)C1=C(C)N=C2SC=C(c3ccccc3)N2[C@H]1c1cn[nH]c1-c1ccc(Cl)cc1 | -31.2% (active) | -8.38% (active) | 50.9% | 108% | 55.6% | 62.5% | -24.4% (active) | 22.5% | 45.6% | 69.4% | 38.8% | 34.1% | 49.4% | 37.7% | 21.7% | 18.5% | 109% | 59.4%
O=C(/C=C/c1cccc(Cl)c1)c1cccc(OCCCCOc2cccc(C(=O)/C=C/c3cccc(Cl)c3)c2)c1 | 39.5% | -26.8% (active) | 97.3% | 109% | 93.3% | 113% | 88.9% | 91.9% | 95.8% | 99.7% | 75.8% | 92.6% | 70.9% | 75.1% | 12.6% | -13.7% (active) | 85.5% | 70.5%
COc1ccc(NC(=O)c2ccc(C(=O)Nc3ccc(OC)cc3OC)cc2)c(OC)c1 | 87.9% | 80.1% | 44.5% | 81.2% | 88.2% | 43.8% | 54.7% | 90.6% | 39.3% | 79.6% | 71.9% | 43.6% | 93.3% | 97.9% | 75.2% | 78.1% | 72.2% | 103%
Brc1ccc(-c2cnc3nonc3n2)cc1 | 19.9% | 31.1% | 80.5% | 122% | 42.7% | 110% | 81.1% | 9.13% (active) | 87.3% | 79.7% | 69.7% | 115% | 3.37% (active) | 77.6% | 28.2% | 60% | 91.3% | 78.2%
CCN(C(=O)N1CCN(c2cc3c(cc2F)c(=O)c(C(=O)O)cn3C2CC2)CC1)c1nc(-c2ccc(C)cc2)cs1 | 17.2% | 14.8% | 11.5% | 21.7% | 31.5% | -10.4% (active) | 6.38% (active) | 9.01% (active) | 18.3% | 2.74% (active) | 25.5% | -11.3% (active) | 16.2% | 18.5% | 6.09% (active) | 12.4% | 21.1% | 10.6%
Clc1nccc2c(-c3csc(-c4c[nH]c5ccccc45)n3)c[nH]c12 | 11.3% | 51.4% | 56.5% | 107% | 68.9% | 58.8% | 68.6% | 68.6% | 45.2% | 53.1% | 37% | 65.7% | 53.9% | 7.87% (active) | 49.6% | 39.7% | 63.7% | 47.5%
COC(=O)/C(CCC=C(C)C)=C1\[C@@H](OC(C)=O)C[C@@]2(C)[C@H]1CC(=O)[C@H]1[C@@]3(C)CCC(N4CCCC4)[C@@H](C)[C@@H]3CC[C@@]12C (some centres not stated) | 56.3% | 85.5% | 95.7% | 96.9% | 97.5% | 108% | 102% | 99.1% | 89.1% | 99.3% | 94.9% | 92.5% | 97.5% | 103% | 74.6% | 84.9% | 114% | 105%
CN1CCCc2cc(/C=C3/SC(=S)N(CCc4ccc(O)cc4)C3=O)ccc21 | 32.9% | 49.5% | 96.6% | 108% | 87.2% | 111% | 76% | 88.2% | 93.9% | 83.3% | 84% | 84.9% | 17.5% | 85% | 72.2% | 89.3% | 106% | 48.7%
COc1cc(-c2nc3occn3c2-c2ccnc(NCCCNS(=O)(=O)c3ccccc3)n2)ccc1F | 56.4% | 5.21% (active) | 21.9% | 111% | 33% | 59.2% | 49.8% | 66.2% | 75.6% | 20.5% | 8.36% (active) | 29.7% | 9.04% (active) | 65.2% | 20.5% | 34.3% | 69.1% | 30%
COc1cc2c(c(OC)c1OC)C(=O)N[C@@H]1[C@@H](O)[C@@H](O)[C@H](O)C[C@@H]21 | 95.6% | 102% | 97.3% | 106% | 107% | 99.9% | 111% | 112% | 108% | 108% | 100% | 110% | 110% | 109% | 96.1% | 98.9% | 101% | 108%
Cc1ccc(C)c2c1C(O)(C#Cc1ccccc1)c1ccccc1C2(O)C#Cc1ccccc1 (configuration not stated) | 123% | 18.9% | 59.3% | 81.3% | 47.7% | 75% | -12.5% (active) | 63.3% | 72.5% | 71.1% | 38.5% | 68% | 47.9% | 53.5% | 28.9% | 43.3% | 87.4% | 50.1%
COc1ccc2c(O)c(/C=C3\N=Nc4ccccc43)oc2c1C[C@H]1CCNC[C@H]1F | -23.4% (active) | 60.4% | 61% | 35.4% | 57.6% | 69% | 62.7% | 66.4% | 54.7% | 82.4% | 83.3% | 71.2% | 35.4% | 15.6% | 12.1% | 26.7% | 49.7% | 2.5% (active)
O=C(NCc1ccccc1O)c1cccc2ccccc12 | 64.9% | 38.6% | 89.8% | 108% | 72.7% | 89.5% | 62% | 56.4% | 66.5% | 79.2% | 59.7% | 68.8% | 76.9% | 87.6% | 83.9% | 69.1% | 89.9% | 85%
COc1ccc2cc(Cn3cc[n+](Cc4ccc5ccccc5c4)c3)ccc2c1 | 9.3% (active) | 1.54% (active) | 8.73% (active) | 45.6% | 8.75% (active) | 29.8% | -9.16% (active) | 4.18% (active) | 46.3% | 102% | -4.51% (active) | 11.8% | 7% (active) | 44.4% | 40.9% | 33.7% | 26.7% | -23.2% (active)
CCn1cc(C(=O)N/N=C/c2ccc(Br)cc2)c(=O)c2cc(F)c(N3CCNC(C)C3)c(F)c21 (configuration not stated) | 4.35% (active) | -14.8% (active) | 57.8% | 94% | 81.7% | 109% | 71.3% | 52.9% | 73% | 83.3% | 64.1% | 91.7% | 16.7% | -74.1% (active) | -77.3% (active) | 67.7% | 25.9% | 47.9%
N#C/C(=C\c1ccc(Cl)cc1Cl)C(=O)Nc1ncc(Cc2ccc(Cl)c(Cl)c2)s1 | 59.6% | 92.9% | 91.6% | 71.5% | 82.8% | 96.6% | 85.6% | 98.9% | 94.3% | 83.2% | 58.5% | 111% | 60.8% | 62.6% | 84% | 78.5% | 87% | 80.1%
O=C(N/N=C/c1ccc([N+](=O)[O-])cc1)c1ccc2nc(-c3ccc(Cl)cc3)[nH]c2c1 | -8.49% (active) | 10.8% | 21.6% | 53.2% | 23% | 60.5% | 19.1% | 11.3% | 36.8% | 77.3% | 10.5% | 14% | 47.6% | 12.7% | 0.723% (active) | 14.6% | 14.9% | 13%
CCCCCCC(=O)Nc1ncc(Cc2ccc(C)cc2)s1 | 20.4% | 40.1% | 45.5% | 58.1% | 50.1% | 31.8% | 44.2% | 8.65% (active) | 21.7% | 29% | 35.4% | 59.1% | -25.9% (active) | 22.4% | 24.7% | 33.3% | 70.3% | 30.7%
